Laboratory results reported in PubChem BioAssay AID1159580 (chemical genetic matrix, 2015).
The campaign covered roughly 5,500 compounds. About 2,000 (36%) were called active. Not shown: some 18% with an inconclusive outcome. Cut-off read from the data, not from the text of the source: active = normalized growth mostly below about 0.91 (no sharp cut-off); inconclusive = no clear call, values can overlap the other calls; inactive = mostly above about 0.92. The list shows a part of the results.

Assay: chemical genetic growth profiling, strain panel (AID 1159580);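 note: tested at 20 µM; growth read once vehicle control cultures reached saturation at 30 °C; 1 = growth at the plate median or of vehicle wells; lower values mean less growth of the strain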
Conditions: S. cerevisiae deletion strains, growth OD
[1] = locus YHR030C, strain SLT2, active compounds read low
[2] = locus YHR079C, strain IRE1, active compounds read low
[3] = locus YJL095W, strain BCK1, active compounds read low
[4] = locus YJR066W, strain TOR1, active compounds read low
[5] = locus YLR113W, strain HOG1, active compounds read low
[6] = locus YNL183C, strain NPR1, active compounds read low
[7] = locus YOR231W, strain MKK1, active compounds read low
[8] = locus YPL256C, strain CLN2, active compounds read low
[9] = locus YAL021C, strain ccr4, active compounds read low
[10] = locus YAL026C, strain drs2, active compounds read low
[11] = locus YAL030W, strain snc1, active compounds read low
[12] = locus YBL061C, strain skt5, active compounds read low
[13] = locus YBR009C, strain hhf1, active compounds read low
[14] = locus YBR023C, strain chs3, active compounds read low
[15] = locus YBR171W, strain sec66, active compounds read low
[16] = locus YBR231C, strain swc5, active compounds read low
[17] = locus YBR279W, strain paf1, active compounds read low
[18] = locus YCL011C, strain gbp2, active compounds read low
[19] = locus YCL016C, strain dcc1, active compounds read low
[20] = locus YCL061C, strain MRC1, active compounds read low
[21] = locus YCL069W, strain vba3, active compounds read low
[22] = locus YCR088W, strain abp1, active compounds read low
[23] = locus YDL005C, strain med2, active compounds read low
[24] = locus YDL040C, strain nat1, active compounds read low
[25] = locus YDR001C, strain nth1, active compounds read low
[26] = locus YDR069C, strain doa4, active compounds read low
[27] = locus YDR137W, strain rgp1, active compounds read low
[28] = locus YDR159W, strain sac3, active compounds read low
[29] = locus YDR297W, strain sur2, active compounds read low
[30] = locus YDR334W, strain swr1, active compounds read low
[31] = locus YDR335W, strain msn5, active compounds read low
[32] = locus YDR392W, strain spt3, active compounds read low
[33] = locus YEL003W, strain gim4, active compounds read low
[34] = locus YEL037C, strain rad23, active compounds read low
[35] = locus YEL061C, strain CIN8 (second series), active compounds read low
[36] = locus YER015W, strain faa2, active compounds read low
[37] = locus YER016W, strain bim1, active compounds read low
[38] = locus YER111C, strain swi4, active compounds read low
[39] = locus YER155C, strain BEM2 (second series), active compounds read low
[40] = locus YFR010W, strain ubp6, active compounds read low
[41] = locus YGL167C, strain pmr1, active compounds read low
[42] = locus YGL173C, strain kem1, active compounds read low
[43] = locus YGL227W, strain vid30, active compounds read low
[44] = locus YGL240W, strain doc1, active compounds read low
[45] = locus YGL253W, strain hxk2, active compounds read low
[46] = locus YHR013C, strain ard1, active compounds read low
[47] = locus YHR027C, strain rpn1, active compounds read low
[48] = locus YHR142W, strain chs7, active compounds read low
[49] = locus YJL092W, strain hpr5, active compounds read low
[50] = locus YJL095W, strain BCK1 (second series), active compounds read low
[51] = locus YJL115W, strain asf1, active compounds read low
[52] = locus YJL129C, strain trk1, active compounds read low
[53] = locus YJL154C, strain vps35, active compounds read low
[54] = locus YJL164C, strain tpk1, active compounds read low
[55] = locus YJL166W, strain qcr8, active compounds read low
[56] = locus YKL160W, strain elf1, active compounds read low
[57] = locus YKR026C, strain gcn3, active compounds read low
[58] = locus YKR091W, strain srl3, active compounds read low
[59] = locus YLL001W, strain dnm1, active compounds read low
[60] = locus YLL026W, active compounds read low
[61] = locus YLL041C, strain sdh2, active compounds read low
[62] = locus YLR027C, strain aat2, active compounds read low
[63] = locus YLR221C, strain rsa3, active compounds read low
[64] = locus YLR258W, strain gsy2, active compounds read low
[65] = locus YLR262C, strain YPT6 (second series), active compounds read low
[66] = locus YLR320W, strain mms22, active compounds read low
[67] = locus YLR342W, strain FKS1, active compounds read low
[68] = locus YLR357W, strain rsc2, active compounds read low
[69] = locus YLR370C, strain arc18, active compounds read low
[70] = locus YLR384C, strain iki3, active compounds read low
[71] = locus YML120C, strain ndi1, active compounds read low
[72] = locus YMR058W, strain fet3, active compounds read low
[73] = locus YMR125W, strain sto1, active compounds read low
[74] = locus YMR129W, active compounds read low
[75] = locus YMR205C, strain PFK2, active compounds read low
[76] = locus YMR231W, strain pep5, active compounds read low
[77] = locus YNL071W, strain lat1, active compounds read low
[78] = locus YNL209W, strain ssb2, active compounds read low
[79] = locus YNL248C, strain rpa49, active compounds read low
[80] = locus YNL322C, strain KRE1 (second series), active compounds read low
[81] = locus YNR049C, strain mso1, active compounds read low
[82] = locus YOR001W, strain rrp6, active compounds read low
[83] = locus YOR070C, strain gyp1, active compounds read low
[84] = locus YOR080W, strain dia2, active compounds read low
[85] = locus YOR083W, strain WHI5, active compounds read low
[86] = locus YOR106W, strain vam3, active compounds read low
[87] = locus YOR265W, strain rbl2, active compounds read low
[88] = locus YOR270C, strain vph1, active compounds read low
[89] = locus YOR290C, strain snf2, active compounds read low
[90] = locus YPL051W, strain arl3, active compounds read low
[91] = locus YPL078C, strain atp4, active compounds read low
[92] = locus YPL106C, strain sse1, active compounds read low
[93] = locus YPL240C, strain hsp82, active compounds read low

Measured: normalized growth

O=S(=O)([O][Al])OC[C@H]1O[C@@](COS(=O)(=O)[O][Al])(O[C@H]2O[C@H](COS(=O)(=O)[O][Al])[C@@H](OS(=O)(=O)[O][Al])[C@H](OS(=O)(=O)[O][Al])[C@H]2OS(=O)(=O)[O][Al])[C@@H](OS(=O)(=O)[O][Al])[C@@H]1OS(=O)(=O)[O][Al]
inactive: [1] 0.977 | [2] 0.981 | [3] 0.986 | [4] 0.958 | [5] 0.984 | [6] 0.924 | [7] 0.98 | [8] 0.985

Nc1cc(C(Cl)=C(Cl)Cl)c(S(N)(=O)=O)cc1S(N)(=O)=O
inactive: [9] 0.98 | [10] 1 | [11] 1.02 | [12] 1.01 | [13] 0.992 | [14] 0.999 | [15] 1.02 | [16] 1.04 | [17] 1.01 | [18] 0.976 | [19] 0.978 | [20] 1.04 | [21] 1.01 | [22] 1.01 | [23] 1.01 | [24] 1.01 | [25] 1.02 | [26] 1.05 | [27] 0.998 | [28] 0.957 | locus YDR195W, strain ref2 0.998 | [29] 1.01 | [30] 1.01 | [31] 1.01 | [32] 0.978 | [33] 1.05 | [34] 1 | [35] 1 | [36] 1.02 | [37] 1 | [38] 1.01 | [39] 1.07 | [40] 1.02 | [41] 1.02 | [42] 1.04 | [43] 1 | [44] 1.04 | [45] 1.01 | [46] 1.03 | [47] 1.02 | [1] 0.977 | [2] 0.967 | [48] 1.02 | [49] 1.02 | [50] 0.997 | [3] 1.01 | [51] 1 | [52] 1.02 | [53] 0.999 | [54] 0.995 | [55] 1.06 | [4] 0.95 | [56] 1.02 | [57] 1.01 | [58] 0.992 | [59] 1.04 | [60] 1.02 | [61] 1.01 | [62] 1.02 | [5] 1 | [63] 0.981 | [64] 0.991 | [65] 1.06 | [66] 0.993 | [67] 1.04 | [68] 1.04 | [69] 1 | [70] 1.01 | [71] 1.03 | [72] 1.02 | [73] 0.972 | [74] 0.998 | [75] 1.03 | [76] 1.01 | [77] 0.991 | [6] 0.962 | [78] 0.994 | [79] 0.995 | [80] 1.01 | [81] 1 | [82] 1.02 | [83] 1 | [84] 1.02 | [85] 1.01 | [86] 1.04 | [7] 0.986 | [87] 1.01 | [88] 1.05 | [89] 0.964 | [90] 1.04 | [91] 1.06 | [92] 0.997 | [93] 1 | [8] 0.964

Cc1ncc([N+](=O)[O-])n1CC(C)O (stereo unspecified)
inactive: [9] 0.954 | [10] 0.956 | [11] 0.975 | [12] 0.974 | [13] 0.982 | [14] 0.995 | [15] 0.976 | [16] 0.992 | [17] 0.995 | [18] 0.968 | [19] 0.975 | [20] 0.924 | [21] 0.975 | [22] 0.986 | [23] 0.976 | [24] 0.978 | [25] 0.95 | [26] 0.966 | [27] 0.983 | [28] 0.972 | locus YDR195W, strain ref2 0.989 | [29] 0.982 | [30] 0.957 | [31] 0.982 | [32] 0.922 | [33] 0.977 | [34] 0.983 | [35] 0.964 | [36] 0.988 | [37] 0.983 | [38] 0.978 | [39] 0.994 | [40] 0.969 | [41] 0.981 | [42] 0.966 | [43] 0.985 | [44] 0.995 | [45] 0.981 | [46] 0.948 | [47] 0.987 | [1] 0.976 | [2] 0.979 | [48] 0.99 | [49] 0.961 | [50] 0.984 | [3] 0.991 | [51] 0.982 | [52] 0.966 | [53] 0.979 | [54] 0.966 | [55] 0.996 | [4] 0.883 | [56] 1 | [57] 0.984 | [58] 0.983 | [59] 0.988 | [60] 0.988 | [61] 0.982 | [62] 0.994 | [5] 1.01 | [63] 0.958 | [64] 0.974 | [65] 0.981 | [66] 0.96 | [67] 0.987 | [68] 0.959 | [69] 0.992 | [70] 0.998 | [71] 0.967 | [72] 0.971 | [73] 0.945 | [74] 0.965 | [75] 0.979 | [76] 0.972 | [77] 0.979 | [6] 0.891 | [78] 0.987 | [79] 0.946 | [80] 0.974 | [81] 0.978 | [82] 0.994 | [83] 0.985 | [84] 0.981 | [85] 0.997 | [86] 0.978 | [7] 0.991 | [87] 0.99 | [88] 0.97 | [89] 0.939 | [90] 1 | [91] 0.997 | [92] 0.931 | [93] 0.98 | [8] 0.965
